Screening results: PubChem BioAssay, several laboratories
A selection: hits, their analogues and other compounds. The true share with any hit is near 4.6%.
NALP3 yeast inh – blocks the NALP3 inflammasome reconstituted in yeast; AID 2825; hit rate 0.39% among 330,000; inhibition, % at 10 µM; Yeast reconstituted NLRP3/ASC/caspase-1, beta-gal luminescence, 24 h;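 active means inhibition of 50% or more; inactive means inhibition below 50%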
tim23-1 inh – inhibits growth of tim23-1 mutant yeast | S. cerevisiae tim23-1 growth, BacTiter-Glo luminescence, 24 h | inhibition, % at 20 µM | hit rate 1.3% among 330,000 | AID 463212;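 active means growth inhibition of the mutant yeast at or above 50%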;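 further: temperature-sensitive mutant grown at 25 °C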
SKKanGAS inh – inhibitors of SKKanGAS S. pyogenes growth in kanamycin (SK-promoter or general growth effect); BacTiter-Glo, 6 h; inhibition, % at 7.5 µM; hit rate 1.3% among 300,000; AID 1662;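 active means mean replicate score, as percent of positive control median, at least 50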;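 further: strain carries kanamycin resistance gene driven by streptokinase promoter and grows in 40 µg/ml kanamycin; loss of luminescence reflects streptokinase promoter inhibition or plain growth inhibition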
tim10-1 inh – inhibits growth of tim10-1 mutant yeast; inhibition, % at 20 µM; S. cerevisiae tim10-1 ts strain growth, BacTiter-Glo, 24 h; hit rate 2.2% among 330,000;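 active means inhibition of at least 40%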;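 further: mutant grown at 25 °C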
PfHsp90 yeast 2 – reduces growth (ATP signal) of yeast expressing P. falciparum Hsp90; hit rate 0.32% among 310,000; S. cerevisiae expressing PfHsp90, BacTiter-Glo ATP, 48 h; yeast lacking PDR1 and PDR3 efflux regulators; inhibition, % at 9.4 µM;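 active means every replicate shows inhibition above about 80%, whatever the replicate mean, limit read from the data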
TIM10 inh – inhibits growth of TIM10 yeast strain. hit rate 1.4% among 330,000. inhibition, % at 10 µM. S. cerevisiae TIM10 strain growth, BacTiter-Glo luminescence, 24 h;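 active means inhibition of 40% or more at the single tested concentration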;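 further: wild-type TIM10 isogenic control strain grown at permissive 25 °C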
tim10-1 conf – tim10-1 yeast growth inhibition, confirmed; hit rate 56% among 7,400; inhibition, % at 20 µM; shares compounds with tim10-1 inh; S. cerevisiae tim10-1 ts strain growth, BacTiter-Glo, 24 h;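 active means inhibition of yeast growth at or above a set limit in either of two repeat tests at 20 µM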;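 further: tim10-1 mutant grown at permissive 25 °C to find synthetic lethal compounds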
TIM10 conf – TIM10 yeast growth inhibition, confirmed; shares compounds with TIM10 inh; S. cerevisiae tim10 strain growth, BacTiter-Glo luminescence, 24 h; inhibition, % at 10 µM; hit rate 63% among 4,600; AID 463215;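 active means inhibition of yeast growth at or above a set limit in either of two replicates at 10 µM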; further: this counterscreen used the strain with wild-type TIM10
tim23-1 confirm – tim23-1 yeast growth inhibition, confirmed | shares compounds with tim23-1 inh | S. cerevisiae tim23-1 growth, BacTiter-Glo luminescence, 24 h | inhibition, % at 20 µM | hit rate 83% among 4,400 | AID 463218;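 active means inhibition above about 39% in either of two replicate wells at 20 µM, limit read from the data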;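 further: temperature-sensitive tim23-1 mutant grown at 25 °C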
A number is an active result; – = inactive; · = no result shown.

SMILES	NALP3 yeast inh	tim23-1 inh	SKKanGAS inh	tim10-1 inh	PfHsp90 yeast 2	TIM10 inh	tim10-1 conf	tim23-1 confirm	others
N/C(=N\OC(=O)COc1ccc(Cl)cc1)c1ccc(Cl)cc1	–	–	–	–	–	–	·	·
CCOC(=O)C(Cc1ccc(O)c([N+](=O)[O-])c1)N1C(=O)c2ccccc2C1=O (stereo not drawn)	·	·	·	·	–	·	·	·
O=C1/C(=C/c2ccc(O)cc2)CCc2ccc([N+](=O)[O-])cc21	–	–	–	–	–	–	·	·
COc1ccc(OC)c(NC(=O)C(=O)NNC(=O)C23CC4CC(CC(C4)C2)C3)c1	–	–	–	–	–	–	·	·
Cc1cccc2c1NC(=O)C21N2CCCC2C(C(=O)c2ccc3ccccc3c2)C12C(=O)Nc1ccccc12 (stereo not drawn)	–	51	–	46	·	43	71	57	TIM10 conf=66
Clc1ccc(CSc2nncn2-c2ccc3c(c2)OCCO3)cc1	–	52.3	–	40.6	–	–	33.0	47.4
CSc1nc2n(n1)C(C)C1=C(CCCC1=O)N2 (stereo not drawn)	–	–	–	–	–	–	·	·
COc1ccc(CN(Cc2ccccn2)S(=O)(=O)c2ccc(-n3cnnn3)c(OC)c2)cc1	–	–	–	–	–	–	·	·
COCCCn1c(C)cc(C(=O)CN2c3cccc4cccc(c34)S2(=O)=O)c1C	–	–	·	–	–	–	·	·
CCCCCCC(=O)N/N=C/c1ccc(Br)cc1	–	73	–	50	–	–	33	73
COc1ccccc1C1(O)C(=O)Nc2ccccc21 (stereo not drawn)	–	–	–	–	–	–	·	·
Cc1nc(SCC(=O)Nc2ccc(CN3CCCC3)cc2)c2c(C)c(C)sc2n1	–	53	·	51	·	51	62	57	TIM10 conf=38
Cn1ccc(C(=O)Nc2cccnc2Cl)n1	–	–	–	–	–	–	·	·
O=C(N/N=C/c1ccc([N+](=O)[O-])o1)c1cn2ccc3ccccc3c2n1	–	73.7	–	59.4	–	59.6	72.2	–	TIM10 conf=78.3
Cc1cc2n(n1)C(c1ccc(O)cc1)Nc1ccccc1-2 (stereo not drawn)	–	50.4	–	54.1	–	54.6	46.5	53.9	TIM10 conf=48.5
COc1ccc(Nc2nc(-c3ccccc3)nc3ccccc23)cc1	–	67	–	52	–	–	40	63
CN1C2CCC1/C(=C\c1ccccc1)C(=O)/C2=C\c1ccccc1	–	53	–	47	–	45	36	55	TIM10 conf=–
COc1ccc(-c2cc(C(=O)Nc3c(C)n(C)n(-c4ccccc4)c3=O)no2)cc1	–	–	–	–	–	–	·	·
Cn1cc([N+](=O)[O-])c(C(=O)Nc2sc3c(c2C#N)CCC3)n1	–	56	–	45	–	–	34	48
COc1ccc(/C=N/NC(=O)C(=O)/C=C2\NC3(CCCC3)Cc3ccccc32)cc1	–	53.9	–	42.2	–	–	31.2	–
COCCNC(=O)c1ccccc1NC(=O)c1ccccc1SC	–	–	–	–	–	–	·	·
COc1ccccc1-n1cnc2cc(NCc3cccs3)ccc21	–	56	–	45	–	45	–	71	TIM10 conf=–
O=C(NC1CC1)c1ccc2c(c1)C1C3CCC(C3)C1C(c1ccccc1)N2 (stereo not drawn)	–	61.9	–	49.6	–	41.3	42.1	54.4	TIM10 conf=–
O=C1C2C3C=CC(C3)C2C(=O)N1CCN1CCN(Cc2ccc([N+](=O)[O-])cc2)CC1 (stereo not drawn)	–	–	–	–	–	–	·	·
COc1ccc(C(=O)NC(=S)Nc2ccccc2N2CCOCC2)cc1Br	–	–	–	–	–	–	·	·
Oc1c(Br)cc(Br)cc1C=Nc1ccc2[nH]ncc2c1	–	86	–	46	–	–	56	79
C/C(=N\NC(=S)Nc1cc(S(=O)(=O)N2CCOCC2)ccc1Cl)c1ccccc1F	–	61	–	41	–	44	37	42	TIM10 conf=–
O=C(CCCN1C(=O)/C(=C/c2ccco2)SC1=S)Nc1ccccc1C(=O)O	–	–	–	–	–	–	·	·
